TDP1 block – qHTS Assay for Inhibitors of Tyrosyl-DNA Phosphodiesterase (TDP1). recombinant TDP1, AlphaScreen DNA substrate cleavage. Tyrosyl-DNA phosphodiesterase 1 (Homo sapiens), Q9NUW8. Potency, µM (series often up to 130 µM), inactives show at the top dose activity change, negative = inhibition, hits mostly inhibitors. AID 485290, 2010. hit rate 0.28% among 350,000; also: potency is read from the fitted curve at half-maximal effect; nearly all actives have a fitted effect of over 40% in size
Target sequence (Q9NUW8 whole entry, looked up): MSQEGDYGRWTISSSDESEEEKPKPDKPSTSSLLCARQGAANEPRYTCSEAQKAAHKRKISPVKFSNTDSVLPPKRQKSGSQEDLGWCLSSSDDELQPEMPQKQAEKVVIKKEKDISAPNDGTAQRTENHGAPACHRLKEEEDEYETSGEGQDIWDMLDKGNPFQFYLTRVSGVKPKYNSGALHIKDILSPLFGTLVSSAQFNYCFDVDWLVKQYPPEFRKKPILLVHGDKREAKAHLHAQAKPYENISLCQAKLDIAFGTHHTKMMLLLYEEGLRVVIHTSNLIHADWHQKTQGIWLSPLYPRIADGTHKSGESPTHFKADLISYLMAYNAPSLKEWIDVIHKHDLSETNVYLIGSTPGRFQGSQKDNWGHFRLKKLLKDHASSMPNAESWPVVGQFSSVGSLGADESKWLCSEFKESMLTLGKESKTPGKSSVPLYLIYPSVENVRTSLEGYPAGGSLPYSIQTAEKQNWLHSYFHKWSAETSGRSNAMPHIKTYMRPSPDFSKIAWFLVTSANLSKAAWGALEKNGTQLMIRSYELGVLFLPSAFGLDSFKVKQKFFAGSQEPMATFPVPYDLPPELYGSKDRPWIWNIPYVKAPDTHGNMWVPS
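Signal: AlphaScreen proximity between streptavidin donor and anti-FITC acceptor beads on intact substrate. Reaction: Tdp1 1 nM, substrate 15 nM final, 5 min RT after 15 min compound preincubation.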
IL1B secr inh – qHTS for Inhibitors of Inflammasome Signaling: IL-1-beta AlphaLISA Primary Screen; THP-1 LPS/ATP IL-1B secretion, AlphaLISA, 16 h; active compounds read low; activity change, % at 57.5 µM; hit rate 4.7% among 360,000; AID 743279, 2014; in the data active = activity change below about -50%; inconclusive = mostly about -30% to -49%
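Secreted IL-1B measured by AlphaLISA bead assay after 16 h compound exposure of THP-1 cells; compounds (final up to 57.5 uM) added 1 h before LPS (250 ng/mL) and ATP (1.25 mM) stimulation; lower signal means less secretion.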
CtBP-E1A inh – qHTS Assay for Inhibitors of the CtBP/E1A Interaction; AID 651724, 2012; activity change, % (test concentration not listed); hit rate 0.49% among 340,000; AlphaScreen GST-E1A/His-CtBP binding, 1536-well; active compounds read low; in the data active = activity change below about -65%; inconclusive = mostly about -30% to -63%
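Homogeneous bead-based format: GST-tagged E1A captured on glutathione donor beads, His-tagged CtBP on nickel acceptor beads; compounds precede bead addition by 2 h at 37 °C.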
TDP1 cell CPT – qHTS for Inhibitors of human tyrosyl-DNA phosphodiesterase 1 (TDP1): qHTS in cells in presence of CPT; chicken DT40 Tdp1-/-;hTDP1 cells + 20 nM CPT, ATP luminescence, 48 h; Potency, µM (series often up to 46.2 µM), without a hit: at the highest dose activity change, negative = growth inhibition, usual class: inhibitors; hit rate 12% among 420,000; also: potency is read from the fitted curve at half-maximal effect; nearly all actives have a fitted effect of over 55% in size
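Cell growth measured by CellTiter-Glo luminescence after a minimum 48 h, 37 C compound exposure with 20 nM CPT in Tdp1-knockout DT40 cells stably expressing hTDP1, seeded 400/well; qHTS titration format.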
Six1-Eya2 blk – qHTS Assay for Inhibitors of the Six1/Eya2 Interaction; Homeobox protein SIX1 (Homo sapiens) + Protein phosphatase EYA2 (Homo sapiens), …; AlphaScreen GST-Six1/His-Eya2 binding, biochemical; active compounds read low; activity change, % (no concentration beside the values); hit rate 0.56% among 360,000; AID 651725, 2012; in the data active = activity change below about -65%; inconclusive = mostly about -30% to -63%
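AlphaScreen luminescence read after one hour at 37 °C in darkness. Pin-transferred compounds met GST-Six1 and His-Eya2 protein (5X stock 250 nM/500 nM) plus glutathione donor and Ni-chelate acceptor beads (5X, 50 ug/mL).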
DT40 TDP1 no CPT – qHTS for Inhibitors of human tyrosyl-DNA phosphodiesterase 1 (TDP1): qHTS in cells in absence of CPT. DT40 Tdp1-/- hTDP1 cells, no CPT, ATP luminescence, 48 h. AID 686978, 2013. hit rate 15% among 420,000. Potency, µM (series often up to 46.2 µM), without a hit: at the top dose activity change, negative = growth inhibition, hits mostly inhibitors; also: potency is read from the fitted curve at half-maximal effect; nearly all actives have a fitted effect of over 55% in size
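Chicken DT40 Tdp1-/- cells stably complemented with human TDP1 were seeded at 400 cells/well with DMSO in place of 20 nM camptothecin. After compound pinning, cells grew at least 48 hr at 37 °C; viability read by CellTiter-Glo luminescence.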
Active calls of the source: *; ? = inconclusive; . = no result given; [ ] = dose if it differs, or a comment. Most compounds without a hit are left out; they make up all but 18% or so of the library. Unless noted, calls follow the shape of the dose curve; as a rule, active = well fitted curve in the direction sought with a large enough effect; inconclusive = small, poorly fitted or top-dose-only effect, or another doubt; inactive = no such curve, though single readings can be large; an effect the other way counts as inactive or inconclusive. % is scaled to controls: 0 for no effect and ±100 for the full control effect.

SMILES	TDP1 block	IL1B secr inh	CtBP-E1A inh	TDP1 cell CPT	Six1-Eya2 blk	DT40 TDP1 no CPT
COC(=O)c1c(C)oc2ccc(N(C(=O)c3ccncc3)S(=O)(=O)c3ccc(C)cc3)cc12	6%	-7	-4	3.7µM*	-8	2.1µM*
CC(=O)c1ccc(OCCCC(=O)Nc2cc(S(=O)(=O)N3CCCCC3)ccc2C)cc1	-13%	6	-5	?	-2	23µM*
COc1ccc(/C=N\NC(=O)c2ccccc2Br)cc1COc1c(F)c(F)cc(F)c1F	2%[56.1 µM]	-25	-6	?	-2	16µM*
C#CCN(C[C@H]1[C@H](OC(=O)NC2CC2)[C@H](OC(=O)NC2CC2)C[C@H]2C(=O)N(c3ccccc3)C(=O)[C@@H]12)S(=O)(=O)c1ccc(C)cc1	.	11	1	-14%	-3	-12%
COc1ccc(NC(=O)c2cc3c(=O)n(Cc4cccs4)ccc3nc2C)cc1	2%	.	.	?	.	?
O=S(=O)(CC(CN1CCCCC1)N1CCCCC1)c1ccc2ccccc2c1 (stereo not drawn)	3%	-97*	3	5.2µM*	0	2.6µM*
CC(=O)c1ccc(OC2(C)CCN(Cc3cccn3-c3nccs3)C2)cc1 (stereo not drawn)	.	-6	-9	?	-10	?
CC(C(=O)NCc1ccccc1Cl)n1cc([N+](=O)[O-])cn1 (stereo not drawn)	.	23	7	-1%	-1	2%
CS(=O)(=O)N(CC(=O)N/N=C/c1ccccc1C(=O)O)c1cccc(Cl)c1Cl	4%	18	8	-14%	-2	0%
CC(NC(=S)NCc1ccc(F)cc1)C12CC3CC(CC(C3)C1)C2 (stereo not drawn)	4%	-84*	-4	?	6	15µM*
CCn1c(SCC(=O)Nc2nc3ccccc3s2)nc2c(c1=O)SC(C)C2 (stereo not drawn)	10%	?	-16	0.73µM*	-23	23µM*
O=C(CN1CCN(C(=O)c2ccco2)CC1)Nc1cccc(S(=O)(=O)N2CCCC2)c1	2%	21	-12	-9%	-1	0%
CCc1cnc2c(c1SCC(=O)NCc1ccc(F)cc1)c(=O)n(C)c(=O)n2C	0%	.	.	?	.	?
CN(Cc1cccs1)C(=O)c1ccc(Cl)c(S(=O)(=O)N2CCCCCC2)c1	0%	-9	3	-30%	-1	?
CCCc1cc(=O)[nH]c(SCC(=O)Nc2cccc(S(=O)(=O)N3CCOCC3)c2)n1	0%	2	-4	14%	-9	-4%
CC(CNC(=O)C1CCN(Cc2cc3ccccc3n2Cc2ccccc2)CC1)c1ccccc1 (stereo not drawn)	0%	.	.	23µM*	.	16µM*
Cc1cccc(OCc2nnc(SCC(=O)NCCc3ccccc3)o2)c1	-1%	13	0	-1%	3	-8%
CC1CCC(Nc2ncnc3onc(-c4ccc(F)cc4)c23)CC1 (stereo not drawn)	2%	.	.	-12%	.	?
NC(=O)c1cc2ccccc2oc1=NCc1ccccc1	4%	-26	-2	-10%	-10	-20%
Cc1ccc(S(=O)(=O)CC(=O)N2CCN(c3ccc(F)cc3)CC2)cc1	2%	0	1	-8%	-5	-25%
Cc1ccc(-n2c(SCc3nc(-c4ccccc4C)no3)nnc2-c2ccncc2)cc1C	10%	.	.	23µM*	.	21µM*
O=C(Nc1ccc(S(=O)(=O)N2CCCC2)cc1)Nc1ccc(F)cc1F	.	-13	-9	?	-2	29µM*
COCCC(=O)N1CCC(Oc2ccc(C(=O)NCCc3cnn(C)c3)cc2)CC1	1%	17	-7	2%	0	1%
COc1cccc(/C=N/Nc2ncnc3c2ncn3Cc2ccccc2)c1O	8%	-52*	-87*	3.7µM*	-78*	4.6µM*
C=CC[C@H]1C(C(=O)OCC)=CC[C@@H](c2ccccc2)N1S(=O)(=O)c1ccc(C)cc1	.	40	5	?	0	?
SMILES	TDP1 block	IL1B secr inh	CtBP-E1A inh	TDP1 cell CPT	Six1-Eya2 blk	DT40 TDP1 no CPT
COc1cc(OC)c(/C=C/c2nccc3ccccc23)c(OC)c1	.	.	.	0.071µM*	.	0.1µM*
CCc1nc2ccc(C(=O)NCCc3c[nH]c4ccccc34)cn2c1N(C=O)CCC(C)C	.	?	-19	21µM*	0	16µM*
CCc1ccccc1S(=O)(=O)Cc1ccc(C(=O)NC2CCCC2)o1	1%	-26	2	-21%	3	8%
C=C(C)Cn1c(N)cc(=O)nc1SCC(=O)Nc1cccc(C(F)(F)F)c1	2%[56.1 µM]	-29	2	-12%	0	-10%
CCOC(=O)c1sc2ccc(S(=O)(=O)N3CCCCC3)cc2c1N	-1%	-29	5	14µM*	0	?
CN(CC(=O)Nc1ccc(Cl)cc1)C(=O)c1ccc(S(=O)(=O)Nc2ccccc2)cc1	?	?	-12	?	4	?
CCC(CC)C(=O)N(C)c1c(C)nc2c(OCc3ccc(F)c(F)c3)cccn12	.	17	5	?	2	21µM*
Cc1ccc(C(=O)NC(=S)NNS(=O)(=O)c2ccccc2)cc1	8%	-7	-15	0%	-15	-17%
COc1ccc(CCC(=O)N2CCN(S(=O)(=O)c3ccc(OC(F)(F)F)cc3)CC2)cc1	-1%[56.1 µM]	-7	3	-19%	-1	0%
COc1ccc(C(=O)NC(C(=O)N2CCN(C/C=C/c3ccccc3)CC2)C(C)C)cc1 (stereo not drawn)	.	-25	-4	18µM*	-18	?
CCOC(=O)c1c(C)[nH]c(C(=O)N/N=C/c2ccc(Br)cc2)c1C	2%	14	-6	1.2µM*	-14	0.023µM*
